Measured values published in PubChem BioAssay AID1650 (Southern Research Specialized Biocontainment Screening …, 2009).
Measured potencies and affinities stand elsewhere. Calls of active or inactive are those of the source. How the calls were made is not given here.

Assay: host cell cytotoxicity of antiviral hits, dose response, cytotoxicity control for West Nile virus antiviral project, secondary assay (AID 1650)
Conditions: Mammalian host cell viability, cytotoxicity counter-screen; series mostly up to 10 µM
In the case of `CN1CCN(CC(=O)Nc2c(C(=O)c3ccccc3)oc3ccccc23)CC1`, the outcome is reported as “inactive”.
For `CN1CCN(C(=O)CCN2C(=O)/C(=C/c3ccccc3Cl)SC2=S)CC1`, the outcome was “inactive”.
For `C[C@H]1[C@H](C)CC[C@]2(C(=O)O)CC[C@]3(C)C(=CC[C@@H]4[C@@]5(C)C[C@@H](O)[C@H](O)C(C)(C)[C@@H]5CC[C@]43C)[C@H]12`, the outcome was “inactive”.
For `CCOc1ccc(NCc2cc3c(C(C)(C)C)nn(-c4ccccc4)c3[nH]c2=O)cc1`, the outcome was “inactive”.
In the case of `O=C(CN1C(=O)/C(=C\c2cccc(Cl)c2)Sc2ccccc21)NCCCN1CCOCC1`, the outcome is reported as “inactive”.
In the case of `COc1cc(CNC(C)(C)C)cc(Br)c1OCc1cccs1`, the outcome is reported as “inactive”.
With `CC(C)(C)c1ccc(-c2nnc(SCC(=O)Nc3sc4c(c3C#N)CCCC4)o2)cc1` the outcome was “inactive”.
For `COc1ccc(-n2cc(CNCCCn3ccnc3)c(-c3cccc(F)c3)n2)cc1`, the outcome was “inactive”.
In the case of `CC(C)c1ccc(-c2cc(C(=O)NN3CCN(C)CC3)c3ccccc3n2)cc1`, the outcome is reported as “inactive”.
For `Cn1cc(CN2CCCC(C(=O)Nc3cccc(-c4cc5ccccc5[nH]4)c3)C2)cn1` (centres undefined), the outcome was “inactive”.
For `Cc1onc(-c2cccc(Cl)c2Cl)c1C(=O)O/N=C(\N)c1ccc([N+](=O)[O-])o1`, the outcome was “inactive”.
For `Cc1cccc(-c2ccc(NC(=O)C3CCN(CC4CC4)CC3)cc2)c1`, the outcome was “inactive”.
In the case of `CCC(C)NC(=O)/C(=C/c1ccco1)c1ccccc1` (centres undefined), the outcome is reported as “inactive”.
In the case of `COc1ccc(S(=O)(=O)NC2CCCC2)c(Cl)c1Cl`, the outcome is reported as “inactive”.
For `O=[N+]([O-])c1cc(-c2nnc(Nc3ccc(O)cc3)c3ccccc23)ccc1N1CCOCC1`, the outcome was “inactive”.
With `O=C(NCCCN1CCCC1)c1ccc2c(c1)N(Cc1cccc(Cl)c1)C(=O)c1ccccc1S2=O` (centres undefined) the outcome was “inactive”.
For `Cc1coc(NC(=O)CSc2nc(-c3ccncc3)cc(C(F)(F)F)c2C#N)n1`, the outcome was “inactive”.
In the case of `OC(COc1ccc(CNCCc2ccc(C(F)(F)F)cc2)cc1)CN1CCCCC1` (centres undefined), the outcome is reported as “inactive”.
With `CCCCc1nc2ccccc2c(N)c1CCC` (tested in a mixture with another compound) the outcome was “inactive”.
For `CN1CCN(c2nc(Nc3ccc(F)cc3)nc(Nc3ccc(F)cc3)n2)CC1`, the outcome was “inactive”.
With `CN(Cc1ccccc1)c1nc(N)c([N+](=O)[O-])c(Nc2cccc(F)c2)n1` the outcome was “inactive”.
With `CC1CCCN(Cc2c(O)ccc3c(=O)c(-c4nc5ccccc5s4)c(N)oc23)C1` (centres undefined) the outcome was “inactive”.
In the case of `CN1C(=O)/C(=C\C(=O)c2cccs2)c2ccccc21`, the outcome is reported as “inactive”.
With `COc1ccc(/C=C2\SC(=S)N(CCC(=O)NCCc3ccc(O)cc3)C2=O)cc1` the outcome was “inactive”.
In the case of `CCCN1CCN(C(=S)Nc2ccc3nc(N4CCN(CC)CC4)cc(C)c3c2)CC1`, the outcome is reported as “inactive”.
With `COc1cc(C2c3c(oc4cc(C)c(C)cc4c3=O)C(=O)N2c2cc(C)ccn2)ccc1O` (centres undefined) the outcome was “inactive”.
In the case of `COc1ccc(OCC(O)Cn2c(=N)n(Cc3ccccc3)c3ccccc32)cc1` (centres undefined), the outcome is reported as “inactive”.
For `COC1(OC)C=CC(=O)C=C1NC(=O)c1ccccc1OC(C)=O`, the outcome was “inactive”.
With `Cc1ccc2cc(C#N)c(N3CCCN(C(=S)NCCCN(C)C)CC3)nc2c1` the outcome was “inactive”.
For `O=C(Nc1cccc(Cl)c1)Nc1cc(S(=O)(=O)N2CCCCC2)ccc1Cl`, the outcome was “inactive”.
For `COc1ccc2cc(Br)ccc2c1CC(=O)NC1CC(C)(C)NC(C)(C)C1`, the outcome was “inactive”.
In the case of `CCN(CC)CCNC(=O)c1ccc(NC(=O)C2CCN(c3ncnc4sc(C)c(C)c34)CC2)cc1`, the outcome is reported as “inactive”.
For `CCN1CCN(c2cc(C)c3cc(NC(=S)N4CC(C)CC(C)C4)ccc3n2)CC1` (centres undefined), the outcome was “inactive”.
In the case of `O=S(=O)(/C=C/c1ccccc1)Oc1ccccc1`, the outcome is reported as “inactive”.
For `CN1CCN(c2ccc(C(F)(F)F)cc2NC(=O)Nc2ccccc2)CC1`, the outcome was “inactive”.
With `COc1ccc(CCNC(=O)c2cc3c(=O)n4cccc(C)c4nc3n(CCCN3CCOCC3)c2=N)cc1` the outcome was “inactive”.
In the case of `O=[N+]([O-])c1nn(-c2ccccc2)n(O)c1=NC1CCN(Cc2ccccc2)CC1`, the outcome is reported as “inactive”.
With `CC(=O)N1CCN(CC(=O)Nc2c(Cl)ccc(C)c2Cl)CC1` the outcome was “inactive”.
In the case of `CCN1CCN(CCCNC(=O)c2cc3c(s2)-c2ccccc2OC3)CC1`, the outcome is reported as “inactive”.
